# Sampled rows, rich in hits. Any-hit rate of the full collection: about 4.6%.
# D1 antag = Antagonist of Human D 1 Dopamine Receptor: qHTS; D(1A) dopamine receptor (Homo sapiens), P21728; HEK293 TREx D1 cells, calcium flux, dopamine EC80; active compounds read low; activity change, negative = inhibition, % at 10 µM; 360,000 compounds, 3.2% hits; AID 504652, 2011; in the data active means activity change below about -30%; further: on the % scale 0 is the no-effect control and ±100 the full control effect
# Target sequence (P21728 whole entry, looked up): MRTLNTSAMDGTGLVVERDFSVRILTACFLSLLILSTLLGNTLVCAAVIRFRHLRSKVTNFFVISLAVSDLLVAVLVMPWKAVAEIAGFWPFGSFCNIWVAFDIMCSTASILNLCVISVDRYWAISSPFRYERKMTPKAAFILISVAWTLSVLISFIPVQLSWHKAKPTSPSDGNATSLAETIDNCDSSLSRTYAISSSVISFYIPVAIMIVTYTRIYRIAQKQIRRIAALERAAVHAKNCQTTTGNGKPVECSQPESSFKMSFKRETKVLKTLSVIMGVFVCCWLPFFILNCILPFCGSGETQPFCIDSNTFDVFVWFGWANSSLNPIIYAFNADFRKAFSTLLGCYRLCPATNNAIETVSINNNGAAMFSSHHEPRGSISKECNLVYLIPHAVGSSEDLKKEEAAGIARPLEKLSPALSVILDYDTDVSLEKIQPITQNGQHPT
#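 After overnight tetracycline induction at 30 C, force-coupled D1 HEK293 cells took up a no-wash calcium dye at room temperature. Compounds were added and monitored 180 s, and the response to EC80 dopamine was then recorded.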
# D1 potentiator = Potentiators of Human D1 Dopamine Receptor: qHTS | HEK293 TREx D1 cells, calcium flux, dopamine EC20 potentiation | 360,000 compounds, 0.036% hits | potentiation, % at 10 µM; in the data active means potentiation above about 30%; further: 0% is about no effect
# TRHR PAM = qHTS for Small Molecule Agonists and Allosteric Enhancers of Human TRH Receptor: Primary Screen for Enhancers. TRHR cells, fluo-8 calcium fluorescence, EC20 TRH enhancement. enhancement, % at 2 µM. 360,000 compounds, 0.66% hits. AID 493056, 2011; in the data active means enhancement above about 30%; further: 0% is about no effect
#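 TRHR-expressing cells loaded with fluo-8 calcium dye were read kinetically (ex 480/em 530) during compound addition, then stimulated with an EC20 of TRH (10 nM final). Enhancement of the Gq-mediated intracellular calcium response was scored.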
# TRHR agonist = qHTS for Small Molecule Agonists and Allosteric Enhancers of Human TRH Receptor: Primary Screen for Agonists. TRHR cells, calcium flux fluo-8, FDSS agonist mode. activation, % at 2 µM. 360,000 compounds, 0.18% hits. AID 493084, 2011; further: 0% is about no effect
#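 TRHR-expressing cells loaded with fluo-8 calcium dye; 23 nL library compound pin-transferred, kinetic FDSS fluorescence (Ex 480/Em 530) recorded about 180 s for agonist-induced calcium release, before a 10 nM TRH EC20 addition for potentiator mode.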
# D1 ag = Allosteric Agonists of the Human D1 Dopamine Receptor: qHTS; D(1A) dopamine receptor (Homo sapiens), P21728; AID 504660, 2011; activation, % at 2 µM; 360,000 compounds, 1% hits; HEK293 T-REx D1 cells, calcium flux, agonist mode; further: 0% is about no effect
#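 Tetracycline-induced HEK293 TREx D1 cells, force-coupled to calcium signalling, were dye-loaded with a no-wash calcium kit. Compound was pin-added after a 10 s baseline. Fluorescence was read kinetically at 1 cycle/s for 180 s, with calcium rises flagged as agonism.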
# Active calls of the source: *; . = no result shown; ! = not confirmed by another sample. Unless noted, no stated cut-off is given here; in the data, active means activation above about 30%; inactive means the rest.
SMILES,D1 antag,D1 potentiator,TRHR PAM,TRHR agonist,D1 ag
CCc1ccc2[nH]c(=O)c(CN(Cc3ccccc3)Cc3nnnn3Cc3ccco3)cc2c1,7,3,-1,1,5
Cc1ccc(CSC2=Nc3ccccc3C3=NC(CC(=O)NCc4ccc5c(c4)OCO5)C(=O)N23)cc1 (stereo unspecified),-61*,1,-1,0,6
COC(=O)c1ccc(C)c(NC(=O)CCSc2ccc(C)cc2)c1,-18,-11,34*,0,3
C=CCc1ccccc1OCCNCc1ccccc1,-50*,-17,5,0,12
O=C(O)C/C=C(\NC(=O)OCc1ccccc1)C(=O)OCc1ccccc1,5,-1,11,-1,1
COc1ccc(C(=O)c2coc3ccc(O)cc23)cc1,8,-1,0,0,2
N#CC1=C(N)OC2=C(CCC/C2=C/c2ccoc2)C1c1ccoc1 (stereo unspecified),3,1,18,2,10
COc1ccc(Cc2noc(CN3CCN(c4ccc(Cl)cn4)CC3)n2)cc1OC,-31*,-4,-6,-1,15
CCOC(=O)c1cc2c(ccn2C)n1CC(=O)N(Cc1ccccc1)c1ccc(F)cc1,-37*,0,3,0,2
CC(NC(=O)c1cccc(C(F)(F)F)c1)C(c1ccccc1)N1CCOCC1 (stereo unspecified),9,-4,1,-2,2
Cc1nc(N2CCOCC2)c(C#N)c(C)c1Br,17,1,-2,-1,-4
O=C(Nc1ccccc1C(F)(F)F)N1CCC(CN2CCc3ccccc3C2)CC1,-6,6,1,0,30*
Cc1ccccc1NC(=O)c1cccc2c(=O)c3c([nH]c12)CCCC3,-6,-1,3,1,17
COc1ccc(S(=O)(=O)N2c3ccccc3OCC2C)cc1 (stereo unspecified),12,2,-2,0,-1
COc1ccc(C2N3CC4(C)CN2CC(C)(C3)C4O)cc1 (stereo unspecified),3,0,5,1,3
CCOc1ccc(CCNC(=O)COC(=O)c2ccc(C)s2)cc1OCC,2,10,-11,1,1
COc1ccccc1NC(=O)CSc1nnc(-c2ccc(C)cc2)o1,-82*,-10,-5,0,1
CC(C)CN(C(=O)COC(=O)c1ccc([N+](=O)[O-])o1)C1CCS(=O)(=O)C1 (stereo unspecified),-32*,-7,0,1,2
CCN(CC(=O)Nc1ccc(NC(C)=O)cc1)C(=O)CCCN1C(=O)c2ccccc2C1=O,7,-6,-1,0,3
Cn1cnc([N+](=O)[O-])c1Sc1ccc(C(C)(C)C)cc1,-1,2,-6,2,35*
Cc1cc(C)c(Nc2cc(S(=O)(=O)O)c(N)c3c2C(=O)c2ccccc2C3=O)c(C)c1,-15,-2,3,0,40*
Fc1ccc(Nc2c(-c3ccco3)nc3ccccn23)cc1,-3,1,31*!,0,-1
O=C(NCCOc1ccccc1)c1cc(C(=O)NCCOc2ccccc2)cc([N+](=O)[O-])c1,-40*,-7,-3,0,9
O=C(CNC(=O)c1cccc(N2C(=O)c3ccccc3C2=O)c1)Nc1ccc(F)c(F)c1,13,-2,10,0,6
COc1ccc(C(=O)C2CCN(CC(=O)Nc3ccc(OC)cc3OC)CC2)cc1,-17,-2,1,0,0
SMILES,D1 antag,D1 potentiator,TRHR PAM,TRHR agonist,D1 ag
O=S(=O)(c1cccc(Cl)c1)c1nnn2c1nc(NC1CCCC1)c1sccc12,-72*,-8,8,0,6
CCc1cccc(OCC(=O)Nc2ccc(C)c(S(=O)(=O)N3CCCCCC3)c2)c1,-17,3,-16,3,33*
Cc1cc(N)n2nc(-c3ccccc3)cc2n1,-41*,-8,3,0,1
CCCNC(=O)NCCC12CC3CC(CC(C3)C1)C2,23,-6,4,-1,9
CCOC(=O)c1ccc(NC(=O)CCc2nc(-c3ccc(Cl)cc3)no2)cc1,-19,-4,11,0,20
CC1CC(C)CN(CCOc2ccc(Cl)cc2Cl)C1 (stereo unspecified),-28,-23,0,0,10
Cc1nn(CCCC(=O)Nc2cc(Oc3ccc(F)cc3)cc([N+](=O)[O-])c2)c(C)c1[N+](=O)[O-],-36*,-3,1,1,9
Cc1cc(C)c(C(=O)CSc2n[nH]c(=O)n2C2CC2)cc1C,-37*,-9,0,-1,11
COc1ccc(Nc2oc(-c3cccs3)nc2C#N)cc1,-43*,-10,-6,-1,2
CC(C)(C)C1CCc2c(sc(NC(=O)c3cccc(Cl)c3)c2C(=O)NCc2ccco2)C1 (stereo unspecified),-12,-1,0,-1,0
O=C(/C=C/c1ccco1)Oc1cc(Br)cc(/C=N/NC(=O)c2ccccc2O)c1,-35*,-10,5,4,12
CCOc1ccc(CCNc2nc3c(c(=O)n(C)c(=O)n3C)n2CC)cc1OCC,-31*,-10,-2,-3,6
C=CCN1C(=O)/C(=C\C=C2\N(C)c3ccccc3C2(C)C)SC1=S,-1,-8,1,25,85*
COC(=O)c1cc(-c2ccc(S(=O)(=O)N3CCCC(C)C3)cc2)c(C(F)(F)F)s1 (stereo unspecified),-41*,-12,-14,1,2
CCc1noc(C)c1C(=O)N1CCC(CCC(=O)Nc2cccc(OC)c2)CC1,11,5,5,0,4
O=C(NNC(=O)c1ccccc1[N+](=O)[O-])Nc1ccc(Cl)cc1,-4,-2,1,0,1
CC(NC(=O)c1ccco1)C(=O)N1CCN(C(c2ccccc2)c2ccccc2)CC1 (stereo unspecified),-32*,1,0,0,1
COc1cccc(C(=O)Oc2c(Br)cc(Br)cc2/C=N/NC(=O)c2cc(C)[nH]n2)c1,-32*,-3,-6,2,10
COc1ccc(CC(NC(C)=O)C(=O)NC2CCN(C(=O)c3cnccn3)CC2)cc1 (stereo unspecified),2,-8,-2,2,3
Cc1cc(Cl)nc(-n2nc(C)cc2C)n1,-42*,-4,1,0,1
Cc1cc(S(=O)(=O)Nc2ccc(C(=O)NCC3(N(C)C)CCCCC3)cc2)ccc1F,4,-1,1,1,3
O=C(CNC(=S)N(Cc1ccc(F)cc1)C1CCCCC1)NCC1CCCO1 (stereo unspecified),2,3,0,0,3
COc1cc(OC)cc(C(=O)NC(C)c2ccc(Br)cc2)c1 (stereo unspecified),4,-1,-9,0,41*
